PostGolgi ctrl: yeast control strain growth, post-Golgi counter-screen | AID 738 | efflux-deficient yeast background strain, growth absorbance A615, 16 h | inhibition, % at 10 µM | 5% of 98,000 active
CYP2C9 activ: CYP2C9 (human) activation. P11712. recombinant CYP2C9, luciferin-H conversion, luminescence; active compounds read high; factor 1 = untreated enzyme, 0 = blocked. activation factor at 5 µM. 1.4% of 96,000 active. AID 1024;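 active = activation factor of 2 or more for CYP2C9 at a 5 µM dose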;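 also: 0 = sulfaphenazole-blocked wells and 1 = vehicle-only wells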
CYP2C9 inh: human CYP2C9 inhibition; CYP2C9 Supersomes, luciferin-H conversion, luminescence; inhibition, % at 5 µM; 20% of 96,000 active; P11712;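 active = blocking of liver enzyme CYP2C9 beyond about 50% at 5 µM, limit read from the data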
PostGolgi yeast: growth inhibition of a yeast mutant, post-Golgi transport screen | post-Golgi transport phenotypic cell assay | inhibition, % at 10 µM | 0.9% of 98,000 active | AID 739;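 also: yeast cells grown in 1536-well plates; yeast grown about 18 h at 30C before absorbance read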
CYP2C19 inh: human CYP2C19 inhibition. inhibition, % at 5 µM. CYP2C19 Supersomes, luciferin-H EGE luminescence, 30 min. P33261. 21% of 96,000 active;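 active = CYP2C19 inhibition above a set limit at 5 µM in the primary screen, cut at about 50% in these data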;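 also: plate controls were negative control wells for no effect and 2.5 mM tranylcypromine positive control for full effect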
Target sequence (P33261 whole entry, looked up): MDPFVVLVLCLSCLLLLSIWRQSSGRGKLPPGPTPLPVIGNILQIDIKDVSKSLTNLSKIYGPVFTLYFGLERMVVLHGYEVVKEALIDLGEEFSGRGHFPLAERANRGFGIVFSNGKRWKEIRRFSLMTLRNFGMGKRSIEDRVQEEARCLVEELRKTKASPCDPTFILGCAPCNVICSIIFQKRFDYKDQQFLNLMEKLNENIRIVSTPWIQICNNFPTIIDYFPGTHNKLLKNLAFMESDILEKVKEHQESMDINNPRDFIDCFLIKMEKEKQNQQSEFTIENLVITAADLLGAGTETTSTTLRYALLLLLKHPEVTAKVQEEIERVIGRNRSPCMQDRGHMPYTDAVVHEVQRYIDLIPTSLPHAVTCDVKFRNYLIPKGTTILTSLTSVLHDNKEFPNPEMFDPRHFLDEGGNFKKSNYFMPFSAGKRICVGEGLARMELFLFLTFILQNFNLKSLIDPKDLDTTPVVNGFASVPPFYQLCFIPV
CYP2C19 activ: increases human CYP2C19 enzyme activity; P33261; recombinant CYP2C19, luciferin-H EGE luminescence; active compounds read high; 0 = fully inhibited enzyme, 1 = untreated enzyme; activation factor at 5 µM; 96,000 tested, under 10 active;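 active = activation factor of at least 2 at 5 µM in the primary screen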;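 also: 0 = wells with 2.5 mM tranylcypromine and 1 = vehicle-only wells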
Numbers without * were called inactive; nt = not tested or not shown. This is a sample that favours compounds with a hit; in the whole collection about 32% have one here. Rule as the data show it, unless noted: active = inhibition above about 30%; inactive = the rest.

SMILES	PostGolgi ctrl	CYP2C9 activ	CYP2C9 inh	PostGolgi yeast	CYP2C19 inh	CYP2C19 activ
Cc1ccnc2nc(C(=O)OCCOc3cccc(Br)c3)nn12	5	1	-2	-4	9	0.9
O=C(CSCc1nc2ccccc2[nH]1)Nc1ccc2ccccc2c1	11	0.4	58*	-6	32	0.7
CN1CCN(C(=O)c2ccc(COc3ccc(Cl)cc3Cl)cc2)CC1	6	1	-2	-8	-7	1.1
Cc1cc(C)nc(Nc2nc(=O)c3ccccc3s2)n1	11	0.9	11	12	0	1
O=C(Nc1ccc(N2CCOCC2)cc1)c1cn2ccccc2n1	-5	0.7	34	-4	60*	0.4
CC1(C)CC(=O)C2=C(C1)Oc1nc3ccccc3cc1C2C(C#N)C#N (configuration not stated)	9	0.4	60*	-6	26	0.7
CCc1nnc(NC(=O)c2ccc(COc3ccccc3)o2)s1	53*	0.7	35	-8	6	0.9
CCC(C)(C)n1nnnc1C(c1ccc(OC)c(OC)c1)N1CCN(c2cccc(OC)c2)CC1 (configuration not stated)	2	0.1	86*	-4	56*	0.4
O=c1cc(CSc2nnnn2-c2ccccc2)nc(Nc2ccc(F)cc2)[nH]1	23	0.9	15	0	-4	1
Cc1ccc(C(=O)CSc2nnc(CNc3ccc(C)cc3C)n2Cc2ccco2)cc1	40*	0.3	73*	-4	75*	0.2
O=C1Cc2cccc3cccc1c23	7	1.1	-9	-2	2	1
O=C(Cc1nc(-c2ccc([N+](=O)[O-])cc2)cs1)Nc1ccccc1	6	0.4	62*	-4	30	0.7
O=S(=O)(NCCc1ccccc1)c1ccc(S(=O)(=O)N2CCCCC2)cc1	-3	0.7	35	0	41	0.6
Clc1ccc(-n2ncc3c(NCc4ccccn4)ncnc32)cc1	32*	nt	nt	-3	nt	nt
O=C(c1ccc(Cl)c(F)c1F)N1CCOCC1	21	1.1	-13	11	-9	1.1
CCn1ncc(/C=N/NC(=O)c2ccc3c(c2)OCO3)c1C	33*	1	-4	3	25	0.8
Cc1ccccc1OCc1nc(-c2ccc(-n3cccc3)cc2)no1	3	1	4	0	-7	1.1
Cc1ccc(C(=O)CC2(O)C(=O)N(CN3CCOCC3)c3ccccc32)cc1 (configuration not stated)	-6	0.9	8	-3	54*	0.5
CCOC(=O)C1CCN(C(=O)c2c(-c3c(Cl)cccc3Cl)noc2C)CC1	8	0.2	79*	33*	70*	0.3
N#Cc1c(-c2ccccc2Cl)cc(C2CC2)nc1N	16	1.5	-53	6	74*	0.3
COc1cccc(NC(=O)NCCCN2CCN(c3ccc(F)cc3)CC2)c1	2	0.8	21	9	11	0.9
CC(C)N(Cc1nc(-c2ccc(Cl)cc2)no1)C(=O)C12CC3CC(CC(C3)C1)C2	-6	1	4	-4	2	1
CCOC(=O)C1=C(CC)Nc2ccccc2N=C1NC(=O)Nc1ccc(Cl)c(Cl)c1	66*	0.1	94*	73*	58*	0.4
O=C(O)C1CCN(C(=O)NC2CCCCC2)CC1	16	0.9	5	-9	-4	1
CCCCn1c(=O)cc(N2CCOCC2)[nH]c1=O	5	1.3	-30	2	-21	1.2
SMILES	PostGolgi ctrl	CYP2C9 activ	CYP2C9 inh	PostGolgi yeast	CYP2C19 inh	CYP2C19 activ
Cn1cc(C(=O)NCN2CCCCC2)c2ccccc21	11	1.1	-9	-7	3	1
CC(=O)CCc1oc2ccc(NC(C)=O)cc2c1-c1ccc(C)o1	-10	0.8	21	-3	46	0.5
CC1C(=O)CCN(C(C)(C)C)C1C (configuration not stated)	-1	0.9	13	-11	-5	1.1
O=C(Nc1ccccc1)N1CCCC1	8	0.9	14	5	-8	1.1
CC1=NN(c2ccc(F)cc2)C(=O)C1C(c1cccc(O)c1)c1c(C)[nH]n(-c2ccc(F)cc2)c1=O (configuration not stated)	35*	0.4	59*	-12	7	0.9
CCNc1nc(Oc2c(Cl)cccc2Cl)cc(C(F)(F)F)n1	11	1.3	-25	-3	36	0.6
O=C(NCc1ccco1)c1cnn2c(C(F)(F)F)cc(-c3cccs3)nc12	14	0.5	51*	3	34	0.7
O=C(CCSc1ccccc1)NCCN1CCOCC1	39*	1	-2	-4	49	0.5
COc1ccc(OC)c(S(=O)(=O)N2CCC(C(=O)Nc3cccc(C)c3C)CC2)c1	7	2.5*	-154	-12	10	0.9
O=C(OC(C(=O)NC1CCCC1)c1ccccc1F)c1ccco1 (configuration not stated)	2	0.3	69*	0	48	0.5
O=C(Cc1ccc(-c2ccccc2)cc1)N1CCOCC1	8	0.3	65*	6	74*	0.3
Cn1c(SCc2ccc(C#N)cc2)nnc1-c1ccccc1	4	0.8	20	-10	44	0.6
CCCn1c(SCC(=O)N2CCN(S(=O)(=O)c3ccc(Cl)cc3)CC2)n[nH]c1=O	-5	0.9	7	-2	0	1
CCOC(=O)c1nn(-c2ccccc2)c(=O)cc1SC(C)C	-3	1	3	-5	2	1
O=C(NCCO)c1ccc(-c2nnc(N3CCOCC3)c3ccccc23)cc1	7	1.1	-14	-5	8	0.9
CCN=C1SC(CC(=O)Nc2ccc(C(F)(F)F)cc2)C(=O)N1CC (configuration not stated)	8	0.8	17	-4	65*	0.4
Cc1c(NC(=O)Cn2ccc([N+](=O)[O-])n2)c(=O)n(-c2ccccc2)n1C	16	1.6	-55	-1	3	1
COc1cc(/C=N/N2C(=O)c3ccccc3NC2(C)c2cccc([N+](=O)[O-])c2)cc(Br)c1O (configuration not stated)	18	0.1	92*	-1	50*	0.5
CCOC(=O)c1c(NC(=O)Cc2cccs2)sc(C(=O)NC2CCCCC2)c1C	2	0.3	71*	6	33	0.7
CCOC(=O)C1(Nc2nccs2)Sc2ccccc2NC1=O (configuration not stated)	9	0.6	36	0	64*	0.4
